Laboratory results reported in PubChem BioAssay.
For part of these data: Potency and affinity values are given separately. Activity calls are given as the source filed them. Entries that show only a call come without a potency. Unless noted, no cut-off is given here; in the data, nearly all actives have IC50 up to about 0.98 µM.

tested on: not listed separately; assay: inhibition of 3D7 malaria parasite growth – strain 3D7 (AID 2306; call rule not given here); conditions: P. falciparum 3D7 erythrocytic growth, LDH absorbance, 72 h; at 2 µM; hits give high values

SMILES | growth inhibition
Cc1ccc(CNC(=O)[C@H](CC(C)C)Nc2cc(C)nc(NCC3CCCCC3)n2)cc1 | 96% (active)
CC(Sc1nc2sccc2c(=O)n1C)C(=O)Nc1ccc2c(c1)OCO2 (stereo unspecified) | 100% (active)
CCN(CC)S(=O)(=O)c1cc(-c2ccc(=O)n(CC(=O)c3ccc(C)cc3)n2)ccc1C | 86% (active)
O=c1ccc2ccc(F)c3c2n1CC3CN1CCC(NCc2ccc(-c3cccc(Cl)c3)nc2)CC1 (stereo unspecified) | 96% (active)
CCOc1cccc(C(=O)Nc2cccc(CN3CCCN(Cc4cccc(O)c4)CC3)c2)c1 | 85% (active)
COc1ccc(-c2ccc(NC(=O)c3cccc(F)c3)cc2)cc1CN1CCCN(C)CC1 | 100% (active)
Cc1ccc(Cl)cc1NC(=O)c1c(-c2ccccc2Cl)noc1C | 88% (active)
CC[C@H](C)CNC(=O)c1cncc(-c2ccc(CN3CCC(N4CCCC4)CC3)cc2)c1 | 101% (active)
COc1ccc(NC(=O)/C=C/c2ccccc2Cl)cc1OCCN1CCC(O)(c2ccc(Cl)c(C(F)(F)F)c2)CC1 | 101% (active)
O=[N+]([O-])c1ccc(Nc2nc(NN=Cc3cccc(O)c3)nc(N3CCCC3)n2)cc1 | 88% (active)
CC(C)NCc1ccc(-c2ccc(NC(=O)c3ccc(Cl)cc3)cc2)cc1 | 90% (active)
Cc1c(C(=O)N(C)C)sc2c1c(=O)n(Cc1ccccc1)c(=O)n2CC(=O)Nc1ccccc1F | 97% (active)
COc1ccc(CNC2Cc3ccccc3C2)cc1-c1ccc(S(=O)(=O)NCCc2ccccn2)s1 | 92% (active)
COc1cc(NC(=O)Nc2cccc3ccccc23)c(OC)cc1Cl | 97% (active)
CCOC(=O)c1sc(C(C)Nc2ccccc2)nc1-c1ccccc1 (stereo unspecified) | 95% (active)
COc1ccc(-c2cccc(CNC3CCN(C)CC3)c2)cc1S(=O)(=O)NCc1ccccc1 | 90% (active)
Cc1cc(C)cc(N2C(N)=NC(N)=NC2(C)C)c1 | 93% (active)
Nc1ncc(-c2ccc(Cl)c(Cl)c2)c(N)n1 | 94% (active)
COc1ccccc1C1CCN(C2CCC(NC(=O)/C=C/c3ccc(C(F)(F)F)cc3)CC2)CC1 (stereo unspecified) | 88% (active)
CCOc1cc(Cc2cnc(N)nc2N)cc(OC)c1OC | 90% (active)
COc1ccc(C=Cc2cc(N)c3ccccc3n2)cc1Br | 101% (active)
COc1ccc(NS(=O)(=O)c2cc(NC(=O)Cn3ccccc3=O)ccc2N2CCCCC2)cc1 | 92% (active)
NC1CCCN(Cc2ccc(-c3ccc(-c4nc5ccccc5[nH]4)s3)cc2)C1 (stereo unspecified) | 102% (active)
Clc1ccc(-c2ncc(-c3ccncc3)[nH]2)cc1Cl | 96% (active)
CN(C)CCNCc1ccc(-c2ccc(-c3nc4ccc(F)cc4[nH]3)cc2)cc1 | 101% (active)
O=[N+]([O-])c1cccc(CNCC2CCN(Cc3ccc(-c4ccccc4)cc3)CC2)c1 | 101% (active)

target: Calcium-dependent protein kinase 1 (Plasmodium falciparum (isolate 3D7)) (UniProt P62344); assay: PfCDPK1 kinase inhibitors, biochemical, TCAMS library (AID 1159585); conditions: recombinant PfCDPK1, Kinase-Glo ATP depletion luminescence;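 note: inhibitors leave more ATP so luminescence rises with inhibition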
Sequence (P62344 whole entry, looked up): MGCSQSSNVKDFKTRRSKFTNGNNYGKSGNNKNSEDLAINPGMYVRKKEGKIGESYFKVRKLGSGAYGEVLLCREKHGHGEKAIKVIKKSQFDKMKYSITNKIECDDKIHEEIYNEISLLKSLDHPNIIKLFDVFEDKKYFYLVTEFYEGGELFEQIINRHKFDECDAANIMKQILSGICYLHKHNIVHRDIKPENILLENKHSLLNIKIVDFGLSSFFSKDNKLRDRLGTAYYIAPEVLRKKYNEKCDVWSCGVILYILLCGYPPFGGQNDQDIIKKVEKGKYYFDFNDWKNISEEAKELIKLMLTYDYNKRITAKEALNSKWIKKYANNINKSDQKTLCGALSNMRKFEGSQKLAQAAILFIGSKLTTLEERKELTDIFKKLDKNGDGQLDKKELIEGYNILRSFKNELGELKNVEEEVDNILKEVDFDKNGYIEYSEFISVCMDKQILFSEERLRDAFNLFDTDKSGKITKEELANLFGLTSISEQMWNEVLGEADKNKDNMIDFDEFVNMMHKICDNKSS

SMILES | outcome
COc1ccc2nccc(NN=CC=Cc3ccccc3)c2c1 | inactive
CN(Cc1ccncc1)C(Cc1ccccc1)C1CCN(Cc2ccc(O)c(Cl)c2)CC1 (stereo unspecified) | inactive
C[C@@H]1CN(c2cnn(C/C=C/c3ccc(NC(=O)c4ccc5nonc5c4)cc3)c(=O)c2Cl)C[C@H](C)N1 | inactive
Cc1oc(-c2ccccc2)nc1CCOc1ccc(C[C@H](Nc2ccccc2C(=O)c2ccccc2)C(=O)NCc2ccccn2)cc1 | inactive
N#CC(NC(=O)C=Cc1ccccc1)c1ccccc1 (stereo unspecified) | inactive
COc1ccc(F)cc1-c1ccccc1CNC(=O)CN(C)S(=O)(=O)c1cc(C)cc(Cl)c1C | inactive
c1ccc(CCNc2ccnc(Nc3ccc4n[nH]nc4c3)n2)cc1 | inactive
Oc1ccc(Cl)cc1Nc1nc(C(F)(F)F)nc2ccccc12 | inactive
CCOc1ccc(-c2nonc2NC(=O)c2ccc(OC)cc2)cc1OCC | inactive
Cn1cc(Br)c(-c2cccc(Nc3ccnc4cc(-c5nccs5)ccc34)c2)n1 | inactive
O=C(/C=C/c1ccc(Cl)cc1)NCCCCCN1CCN(C(=O)Nc2ccc(Cl)c(C(F)(F)F)c2)CC1 | inactive
COc1c(C2CCN(CCCCNC(=O)c3ccc(-c4ccc(Cl)cc4)cc3)CC2)ccc2c1C(C)(C)CCC2(C)C | inactive
Cc1noc(C)c1-c1cccc(CNCc2cccc(-c3cccc(-c4nc5ccc(F)cc5[nH]4)c3)c2)c1 | inactive
C=CCOC(=O)N1CCC(CNCc2ccc(-c3cccc(-c4nc5ccc(F)cc5[nH]4)c3)cc2)C1 (stereo unspecified) | inactive
Cc1ccc(CNC(=O)[C@H](CC(C)C)Nc2cc(C)nc(NCC3CCCCC3)n2)cc1 | inactive
CC(Sc1nc2sccc2c(=O)n1C)C(=O)Nc1ccc2c(c1)OCO2 (stereo unspecified) | inactive
CCN(CC)S(=O)(=O)c1cc(-c2ccc(=O)n(CC(=O)c3ccc(C)cc3)n2)ccc1C | inactive
O=c1ccc2ccc(F)c3c2n1CC3CN1CCC(NCc2ccc(-c3cccc(Cl)c3)nc2)CC1 (stereo unspecified) | inactive
CCOc1cccc(C(=O)Nc2cccc(CN3CCCN(Cc4cccc(O)c4)CC3)c2)c1 | inactive
COc1ccc(-c2ccc(NC(=O)c3cccc(F)c3)cc2)cc1CN1CCCN(C)CC1 | inactive

SMILES | outcome
Cc1ccc(Cl)cc1NC(=O)c1c(-c2ccccc2Cl)noc1C | inactive
CC[C@H](C)CNC(=O)c1cncc(-c2ccc(CN3CCC(N4CCCC4)CC3)cc2)c1 | inactive
COc1ccc(NC(=O)/C=C/c2ccccc2Cl)cc1OCCN1CCC(O)(c2ccc(Cl)c(C(F)(F)F)c2)CC1 | inactive
O=[N+]([O-])c1ccc(Nc2nc(NN=Cc3cccc(O)c3)nc(N3CCCC3)n2)cc1 | inactive
CC(C)NCc1ccc(-c2ccc(NC(=O)c3ccc(Cl)cc3)cc2)cc1 | inactive
Cc1c(C(=O)N(C)C)sc2c1c(=O)n(Cc1ccccc1)c(=O)n2CC(=O)Nc1ccccc1F | inactive
COc1ccc(CNC2Cc3ccccc3C2)cc1-c1ccc(S(=O)(=O)NCCc2ccccn2)s1 | inactive
COc1cc(NC(=O)Nc2cccc3ccccc23)c(OC)cc1Cl | inactive
CCOC(=O)c1sc(C(C)Nc2ccccc2)nc1-c1ccccc1 (stereo unspecified) | inactive
COc1ccc(-c2cccc(CNC3CCN(C)CC3)c2)cc1S(=O)(=O)NCc1ccccc1 | inactive
Cc1cc(C)cc(N2C(N)=NC(N)=NC2(C)C)c1 | inactive
Nc1ncc(-c2ccc(Cl)c(Cl)c2)c(N)n1 | inactive
COc1ccccc1C1CCN(C2CCC(NC(=O)/C=C/c3ccc(C(F)(F)F)cc3)CC2)CC1 (stereo unspecified) | inactive
CCOc1cc(Cc2cnc(N)nc2N)cc(OC)c1OC | inactive
COc1ccc(C=Cc2cc(N)c3ccccc3n2)cc1Br | inactive
COc1ccc(NS(=O)(=O)c2cc(NC(=O)Cn3ccccc3=O)ccc2N2CCCCC2)cc1 | inactive
NC1CCCN(Cc2ccc(-c3ccc(-c4nc5ccccc5[nH]4)s3)cc2)C1 (stereo unspecified) | inactive
Clc1ccc(-c2ncc(-c3ccncc3)[nH]2)cc1Cl | inactive
CN(C)CCNCc1ccc(-c2ccc(-c3nc4ccc(F)cc4[nH]3)cc2)cc1 | inactive
O=[N+]([O-])c1cccc(CNCC2CCN(Cc3ccc(-c4ccccc4)cc3)CC2)c1 | inactive
